mTORC1 inh: mTORC1 pathway inhibition measured by phospho-rpS6. 0.78% of 44,000 active. Tsc2-/- p53-/- MEF, phospho-rpS6 immunofluorescence/PI, 24 h. Potency, µM (doses to about 38.3 µM), inactives show at the top dose activity change, negative = inhibition, most hits filed as inhibitors;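 note: plate controls were DMSO for no effect and rapamycin for full effect; nearly all actives have a fitted effect of over 50% in size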
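Immunofluorescence of rpS6 phosphorylation in Tsc2-/-, p53-/- MEFs after 24 h compound exposure, normalized to propidium iodide signal. Activity is expressed as % positive cells, thresholded with 7.5 nM rapamycin.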
PMP22 txn prim: modulators of PMP22 gene transcription in S16 Schwann cells; S16 Pmp22-F2sN Schwann cells, FLuc/NLuc coincidence luminescence, 24 h; Potency, µM (titrated, usually from 57.5 µM), for inactives: at the highest dose activity change, negative = inhibition, actives largely listed as inhibitors; 2% of 43,000 active; active = clear falling dose curves in both reporters; inconclusive = both reporters move, but less clearly or upward; inactive = either reporter flat; the % is the NLuc reporter signal; note: % is set by controls: 0 for no effect and ±100 for the full control effect
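Reporter cells (S16 Pmp22-F2sN, 500–1,000 per well) exposed to compounds for 24 h, 37C, 5% CO2; lysis with FLuc read after 10 min, then Stop&Glo and NLuc read after 10 min.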
p53null 39C tox: p53 null cell cytotoxicity, nonpermissive temperature; H1299 p53-null (neo) cells, 39C, ATPlite viability, 24 h; Potency, µM (titrated, usually from 46.1 µM), for inactives: at the top dose activity, negative = cell killing, actives largely listed as cytotoxic; 0.97% of 55,000 active;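 note: 0% = DMSO only and -100% = full killing by 100 µM tamoxifen; nearly all actives have a fitted effect of over 50% in size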
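Following overnight plating at 37C (600 cells/well), H1299-neo or H1299-p53A138V cells are dosed up to 46 uM. Incubation lasts 24 hr at 39C before ATP detection.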
S16 viability: toxic to S16 Pmp22-F2sN Schwann cells; S16 Pmp22-F2sN Schwann cells (luciferase reporters placed in the Pmp22 gene) viability, CellTiter-Glo, 24 h; Potency, µM (highest dose often 57.5 µM), without a hit: at the top dose activity change, negative = cytotoxicity, hits mostly cytotoxic; 0.48% of 43,000 active; note: % is set by controls: 0 for no effect and ±100 for the full control effect; nearly all actives have a fitted effect of over 65% in size
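Seed 500-1,000 S16 Pmp22-F2sN cells per well in phenol-red-free DMEM with 10% heat-inactivated FBS; pin-add 23 nL compound; incubate 24 h at 37C; add CellTiter-Glo, wait 15 min protected from light; read luminescence.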
p53null 32C tox: kills p53 null cells at the permissive temperature | H1299-neo p53 null cells, ATP luminescence, 24 h, 32C | Potency, µM (highest dose often 46.1 µM), for inactives: at the top dose activity change, negative = cytotoxicity, most hits filed as cytotoxic | 0.62% of 55,000 active;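 note: 0% = DMSO only and -100% = full killing by 100 µM tamoxifen; nearly all actives have a fitted effect of over 55% in size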
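H1299-neo (p53 null) cells, 600/well, treated 24 h at 32C with compound up to 46 uM; ATPlite luminescence viability, normalized to DMSO and 100 uM tamoxifen; AC50 by Hill fit.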
GALC G270D act: enhancers of human galactocerebrosidase G270D mutant activity in cells | P54803 | 0.1% of 45,000 active | 145M-Twi-hGALC-G270D cells (Twitcher mouse brain line with human GALC G270D), HMU-beta-Gal fluorescence, 48 h | Potency, µM (top dose mostly 57.5 µM), hits mostly activators; note: 0% is about no effect; nearly all actives have a fitted effect of over 65% in size
Target sequence (P54803 whole entry G286D): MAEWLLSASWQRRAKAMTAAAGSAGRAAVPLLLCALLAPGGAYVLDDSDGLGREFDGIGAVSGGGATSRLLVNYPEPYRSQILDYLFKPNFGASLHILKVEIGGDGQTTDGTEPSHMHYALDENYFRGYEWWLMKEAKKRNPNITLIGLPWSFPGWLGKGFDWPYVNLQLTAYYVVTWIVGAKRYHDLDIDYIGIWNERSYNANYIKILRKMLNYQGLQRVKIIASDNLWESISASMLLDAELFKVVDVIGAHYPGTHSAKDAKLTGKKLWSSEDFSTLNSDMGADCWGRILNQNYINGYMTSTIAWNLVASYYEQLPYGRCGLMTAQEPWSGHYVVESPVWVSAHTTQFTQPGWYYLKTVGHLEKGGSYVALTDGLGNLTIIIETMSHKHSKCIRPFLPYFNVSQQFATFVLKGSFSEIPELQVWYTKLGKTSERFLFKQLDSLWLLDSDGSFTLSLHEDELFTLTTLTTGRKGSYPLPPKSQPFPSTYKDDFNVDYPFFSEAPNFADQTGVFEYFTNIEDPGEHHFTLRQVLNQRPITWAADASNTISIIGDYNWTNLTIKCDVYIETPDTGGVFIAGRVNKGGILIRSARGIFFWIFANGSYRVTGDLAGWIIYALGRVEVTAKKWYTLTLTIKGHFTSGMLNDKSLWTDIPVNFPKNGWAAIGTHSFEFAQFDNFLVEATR
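Mutant human GALC (G270D), stably expressed in a Twitcher mouse brain cell line lacking endogenous GALC, is measured in live-treated cells via 6-hexadecanoylamino-4-methylumbelliferyl-β-galactoside hydrolysis (0.1 mM final, pH 5.2) with fluorescent detection.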
Starred values were filed as active, the others as inactive; i = inactive; u = inconclusive; x = no result given. Sampled rows, rich in hits. Any-hit rate of the full collection: about 3%. Unless noted, calls come from the whole dose curve; as a rule, active = well fitted curve in the direction sought with a large enough effect; inconclusive = small, poorly fitted or top-dose-only effect, or another doubt; inactive = no such curve, though single readings can be large; an effect the other way counts as inactive or inconclusive. Potency is the fitted concentration of half-maximal effect.

SMILES | mTORC1 inh | PMP22 txn prim | p53null 39C tox | S16 viability | p53null 32C tox | GALC G270D act
CCOc1ccc(NC(=O)Cn2c(=O)cc(C)c3c(C)nn(C)c32)cc1 | u | -14.2% | 2.6% | u | -5.2% | i
CCOc1ccc(-c2nnc(-c3ccccc3)o2)cc1 | x | x | 12.6µM* | x | u | x
COc1ccc2c(c1)C(=O)N(CCc1ccc(S(=O)(=O)NC(=O)NC3CCCCC3)cc1)C(=O)C2(C)C | x | x | x | x | x | i
CCOC(=O)c1cccc(NS(=O)(=O)c2ccc(-c3cnc(C4CC4)o3)cc2)c1 | -18.1% | 10.6µM* | 1.3% | u | -5.8% | i
COc1ccc(N(CC(=O)N2CCN(c3cccc(Cl)c3)CC2)S(=O)(=O)c2c(C)noc2C)cc1 | -11.6% | -24.9% | 10µM* | -26.6% | 1.8% | i
O=C(N/N=C/c1sc2ccccc2c1O)c1ccccc1 | x | x | x | x | 7.08µM* | x
CCc1ccc(OCC2c3cc(OC)c(OC)cc3CCN2C(=O)c2ccc(S(=O)(=O)N3CCCC3)cc2)cc1 (stereo not drawn) | 7.2% | -16.8% | 16.5% | 0.6% | 2.3% | i
O=c1c(S(=O)(=O)c2ccccc2)cn(Cc2cccc(F)c2)c2cc(N3CCOCC3)c(F)cc12 | 0.5% | u | -8.8% | u | -7.9% | i
CC1CCn2c(nc3cc(C(=O)NCCc4ccc(Cl)cc4)ccc32)C1 (stereo not drawn) | -21.8% | -27.8% | 2.2% | 0.7% | -0.8% | i
COc1cc(CNCc2ccccn2)ccc1OCc1ccc(Cl)cc1 | x | x | x | x | -23.7% | x
N#Cc1c(C(F)(F)F)cc(-c2cccs2)nc1SCC(=O)Nc1cccc(Cl)c1 | -15.4% | -13.0% | -14.8% | 0.8% | -7.1% | i
Nc1c(C(=O)Nc2ccccc2)nnn1Cc1ccc(F)cc1Cl | -0.4% | -17.5% | -23.2% | 0.3% | 1.6% | i
CN1C(=O)c2ccccc2Sc2ccc(NC(=O)c3ccc(C(F)(F)F)cc3)cc21 | -0.4% | 11.3µM* | 4.4% | -10.9% | 14.9% | i
O=C1CC(c2ccccc2)Cc2[nH]c(=O)c(-c3nc(-c4ccc(Cl)cc4)cs3)cc21 (stereo not drawn) | 5.85µM* | 0.751µM* | -1.9% | u | 32.5% | i
Cc1cccc(NS(=O)(=O)c2ccc3[nH]c4c(c3c2)CCCCCC4)c1 | 13.1µM* | u | -9.2% | u | 65.0% | i
COc1ccc(CCN2C(=O)c3[nH]nc(-c4ccccc4O)c3C2c2cccc(OC)c2)cc1 (stereo not drawn) | 14.7µM* | u | 18.7% | u | 6.5% | i
Oc1ccc(NCc2ccccc2OCc2ccc(Cl)cc2)cc1 | u | u | u | 20µM* | -26.0% | i
Cc1ccc2nc(-c3ccc(N4CCOCC4)cc3)c(Nc3ccccc3C)n2c1 | -2.3% | u | 5.01µM* | -17.5% | u | i
COc1ccc(CNCCC(c2ccc3c(c2)OCO3)c2ccccc2OC)cc1 (stereo not drawn) | u | u | 12.6µM* | u | 3.6% | i
COc1ccc(/C=C/C(=O)Nc2ccc3nc4c(c(Nc5ccc(OC)c(OC)c5)c3c2)CCCC4)cc1 | 3.69µM* | u | 6.31µM* | u | 12.6µM* | i
CCC(CC)C(=O)Nc1cc(-c2nc3cccnc3s2)ccc1C | -6.5% | 0.9% | u | 10.3% | u | i
Cc1cc(C)cc(OC(=O)c2cc(-c3ccc4c(c3)OCCO4)on2)c1 | 1.4% | -9.3% | 31.6µM* | 4.4% | u | i
Cc1ccc(CNc2ncnc3c2nnn3C)cc1 | -6.4% | -2.9% | -0.2% | -12.2% | -9.3% | i
COc1ccc2c(c1)Cc1sc(NC(=O)c3cccc(Cl)c3)nc1-2 | -9.0% | -27.5% | 5.1% | u | 15.8µM* | i
CCOC(=O)CSc1nc2sc3c(c2c(=O)n1-c1ccccc1)CCC(C(C)(C)C)C3 (stereo not drawn) | -1.0% | 0.3% | 28.2% | -2.3% | 3.4% | i
SMILES | mTORC1 inh | PMP22 txn prim | p53null 39C tox | S16 viability | p53null 32C tox | GALC G270D act
CC1CCN(c2oc(/C=C/c3ccc(F)cc3)nc2C#N)CC1 | -3.2% | -53.0% | -13.9% | -18.7% | -2.0% | 25.1µM*
COc1ccc(/C=C/C(=O)Nc2ccc3nc(N4CCC(C)CC4)cc(C)c3c2)cc1 | -9.9% | -0.9% | 2.7% | u | 2.5% | i
NC(=O)C1CCN(C(=O)c2ccc(NC(=O)c3nsc4ccccc34)cc2)CC1 | -10.4% | u | 2.82µM* | u | 2.51µM* | i
COc1ccc(N2CCN(C(=O)c3c4c(nc5ccccc35)C(=O)N(C3CCCCC3)C4)CC2)cc1 | -9.4% | -10.4% | -2.0% | -1.2% | 0.4% | i
COc1ccc(CNC(=O)C2CCCN(C(=O)c3cnn(-c4ccc(F)cc4)c3-n3cccc3)C2)cc1 (stereo not drawn) | -1.9% | u | 4.9% | 0.8% | 2.4% | i
Nc1ccc2oc(-c3ccccn3)nc2c1 | x | x | -20.7% | x | 11.2µM* | x
COc1ccc(S(=O)(=O)Nc2cccc(-c3ccc(N4CCCCC4)nn3)c2)cc1F | -1.4% | x | 20µM* | x | 12.6µM* | x
CC(=O)N1CCCc2cc(S(=O)(=O)N3CCC(C(=O)N(C)C4CCCCC4)CC3)ccc21 | -4.0% | -28.1% | -13.6% | -17.9% | -0.8% | i
CCCCN(C)S(=O)(=O)c1ccc(C(=O)Nc2sc3c(c2C(=O)OCC)CCN(C(C)C)C3)cc1 | -2.6% | u | 9.8% | u | 15.2% | i
COc1ccc(NC(=O)CSc2nc(-c3cccs3)cc(C(F)(F)F)n2)cc1Cl | -27.4% | u | -13.5% | 0.3% | -0.9% | i
CC(=O)c1cccc(NS(=O)(=O)c2ccc3[nH]c4c(c3c2)CCCCCC4)c1 | -6.1% | u | 3.2% | -25.6% | 18.0% | i
COc1ccc(C(=O)/C=C/c2cn(CC(O)CN(CC(C)C)CC(C)C)c3ccccc23)cc1 (stereo not drawn) | -9.6% | u | -1.3% | -2.5% | -7.2% | 22.4µM*
CCCNC(=O)c1ccccc1NC(=O)c1ccccc1N(C)S(=O)(=O)c1ccc(C)cc1 | x | x | 5.0% | x | -8.6% | x

Screening results as filed in PubChem BioAssay.
